Autofluor 339: intrinsic fluorescence of library compounds, ex339/em460 – biochemical, MLSMR library, data from DPM-DC assay, artefact control, profiling panel | fluorescence fold increase at 10 µM | compound autofluorescence, ex339/em460 nm, NADH buffer; active compounds read high; 1 = no-compound wells, NADH background | 65,000 tested, 5.5% active;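 active means at 10 µM, mean starting fluorescence two-fold or more over control wells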;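 further: signal is the first read of a kinetic run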
NADH enzymes: blocks coupling enzymes of NAD/NADH assays; coupled PK/LDH NADH assays, four targets; IC50, µM (doses to about 10 µM); 65,000 tested, 0.02% active; AID 774;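 active means single-dose screening hits from any of four coupled enzyme assays that gave an IC50 when retested across doses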;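 further: the DPM-DC format reads NADH fluorescence rather than 340 nm absorbance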
MK inhibit: S. pneumoniae mevalonate kinase inhibition; inhibition, % at 10 µM; 65,000 tested, 0.48% active; purified MK, PK/LDH-coupled NADH absorbance 340 nm;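 active means ranked among the strongest by inhibition in the single 10 µM screen, a fixed top-ranked set picked for dose follow-up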
DPM-DC inhibit: blocks S. pneumoniae diphosphomevalonate decarboxylase; purified DPM-DC, PK/LDH coupled NADH fluorescence; calls only at 10 µM; 65,000 tested, 0.49% active; AID 556;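 active means the 320 compounds with the highest percent inhibition in the single-dose primary screen, excluding strongly autofluorescent ones, cut at about 32% in these data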;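 further: kinetic rate of NADH fluorescence loss reporting ADP formed by the decarboxylase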
Abs 340nm: absorbance at 340 nm; fold change at 10 µM; 65,000 tested, under 10 active; AID 708; compound absorbance at 340 nm, fold over control;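 active means at 10 µM dose, initial 340 nm absorbance at least 2 fold that of control wells; inactive means change under 2 fold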;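 further: initial absorbance extrapolated from kinetic A340 decline of NADH oxidation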
Spn PMK inh: blocks S. pneumoniae phosphomevalonate kinase; purified PMK, PK/LDH-coupled NADH absorbance 340 nm; inhibition, % at 10 µM; 65,000 tested, 0.49% active; AID 539;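 active means top-ranked compounds by inhibition in the single 10 µM screen, taking a fixed number of the strongest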
Numbers stand for hits; . = inactive; / = no result shown; + = active, no number. An excerpt weighted towards active compounds, which were near 6.3% of everything screened.

SMILES	Autofluor 339	NADH enzymes	MK inhibit	DPM-DC inhibit	Abs 340nm	Spn PMK inh
Cc1ccc(S(=O)(=O)N2CCC(C(=O)Nc3ccccc3N3CCCCC3)CC2)cc1	.	.	.	.	.	.
O=C(CC1NCCNC1=O)OCCCc1ccccc1 (stereo not given)	.	.	.	.	.	.
COc1ccccc1-c1nnc(NC(=O)C(C)SC2=NCCS2)s1 (stereo not given)	.	.	.	.	.	.
Clc1cccc(-c2nnc3sc(-c4ccc5c(c4)OCO5)nn23)c1	.	.	.	.	.	.
N#Cc1c(N)c(C#N)c(-c2ccc(O)cc2)c2c1CCCC2	2.9	.	.	.	.	.
CCc1ccc(NC(=O)c2cnc3scc(C)n3c2=O)cc1	.	.	.	+	.	.
CC(C)Oc1ccc2c3c(c(=O)oc2c1)CCC3	2.1	.	.	/	.	.
Cc1cccc(S(=O)(=O)Nc2nc3ccccc3nc2NCc2ccco2)c1	.	.	.	.	.	.
OCCN1CCN(c2ncnc3c2sc2nc(N4CCOCC4)c4c(c23)CCC4)CC1	2.1	.	.	/	.	.
CC1CCc2cccc3c2N1c1cc(C#N)c(C#N)cc1O3 (stereo not given)	.	.	.	.	.	.
C=COCCNC(=O)Nc1ccc(Cl)c(Cl)c1	.	.	.	.	.	.
COC(=O)CN1CCN(C(=O)c2ccc(F)cc2)c2ccccc2C1	.	.	.	.	.	.
COc1cccc(-c2cc3nc(-c4ccccc4)cc(N4CCC5(CC4)OCCO5)n3n2)c1	2.1	.	.	/	.	.
COc1ccc(-c2c(C)oc3c(CN4CCCCC4C)c(O)ccc3c2=O)cc1OC (stereo not given)	2.21	.	.	/	.	.
Cc1nc2c(c(=O)n1CCC(C)C)c1nc3ccccc3nc1n2Cc1ccc2c(c1)OCO2	.	.	.	.	.	.
COc1ccc2nc3oc(C(=O)N4CCC(C(N)=O)CC4)cc3cc2c1	5.1	.	.	/	.	.
Cc1nn(-c2ccccc2)c2c1C1(C(=O)N(C(C)C)c3ccccc31)C(C#N)=C(N)O2 (stereo not given)	.	.	.	.	.	.
O=C(c1ccccc1)c1c[nH]c2cc3c(cc2c1=O)OCCO3	.	.	.	.	.	.
CSCC[C@H](NC(=O)OC(C)(C)C)c1nnc(SCC(=O)Nc2ccc(C)cc2C)o1	.	.	.	.	.	.
CCCCCn1c2nc3ccccc3nc2c2c(=O)n(CC3CCCO3)c(C)nc21 (stereo not given)	4	.	.	/	.	.
CCOC(=O)N1CCC(NC(=O)c2cnn3cccnc23)CC1	2.15	.	.	.	.	.
O=C(c1cccnc1)N1CCc2ccccc2C1	.	.	.	.	.	34.0
COc1cccc(C2/C(=C(/O)c3ccncc3)C(=O)C(=O)N2CCCN2CCOCC2)c1OC (stereo not given)	.	.	.	.	.	.
Cc1ccc2cc(CN(CCN3CCOCC3)C(=O)NCc3ccccc3)c(=O)[nH]c2c1C	2.1	.	.	.	.	.
COc1ccccc1CNCc1cc(OC)c(OC)cc1OC	.	.	53	.	.	.
SMILES	Autofluor 339	NADH enzymes	MK inhibit	DPM-DC inhibit	Abs 340nm	Spn PMK inh
CC1(c2cccs2)CC(c2cccs2)=C(C#N)C(=O)N1 (stereo not given)	.	.	.	.	.	.
N#CCSc1nc2ccc(N3CCCCC3)cc2c(=O)n1Cc1ccccc1	2.98	.	.	.	.	.
CCOC(=O)c1cc2c(=O)n3cccc(C)c3nc2n(CC2CCCO2)c1=NC(C)=O (stereo not given)	2.92	.	.	/	.	.
Cc1cc(-n2c(C)cc(C(=O)COc3ccc4ccc(=O)oc4c3)c2C)no1	4.2	.	.	/	.	.
O=C(c1coc(=O)c(Br)c1)N1CCCc2ccccc21	2.4	.	.	/	.	.
CCCCn1c2nc3ccccc3nc2c2c(=N)oc(C)nc21	2.2	.	.	/	.	.

Screens (PubChem)
